# From the supplement of paper PMC10681739
# Target: T1, ETS1 (UniProt P14921)
# T1 sequence: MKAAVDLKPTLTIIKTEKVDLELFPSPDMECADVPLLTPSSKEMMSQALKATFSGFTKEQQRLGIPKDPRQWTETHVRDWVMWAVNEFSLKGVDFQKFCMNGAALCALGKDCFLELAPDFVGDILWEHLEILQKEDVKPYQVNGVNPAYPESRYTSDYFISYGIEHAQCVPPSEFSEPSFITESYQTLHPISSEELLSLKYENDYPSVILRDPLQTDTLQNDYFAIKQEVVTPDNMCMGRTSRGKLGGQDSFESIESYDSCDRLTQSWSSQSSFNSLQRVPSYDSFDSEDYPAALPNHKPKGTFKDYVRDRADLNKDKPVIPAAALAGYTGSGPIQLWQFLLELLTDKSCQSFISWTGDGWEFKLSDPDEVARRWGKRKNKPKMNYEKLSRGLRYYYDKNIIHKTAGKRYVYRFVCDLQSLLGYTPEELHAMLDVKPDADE
# Test: ETS1 binding intensity (PBM fluorescence), ETS1 alone (arbitrary fluorescence units); higher = stronger binding
# Details: ETS1 concentration 1 nM; RUNX1 concentration 0 nM
# Description: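 Cooperative genomic-context PBM: 36-bp genomic probes with neighbouring ETS1 and RUNX1 sites, double-stranded on Agilent 4x180k arrays. Full-length recombinant human ETS1 (1 nM) was incubated alone or with RUNX1 (25 nM) and detected with anti-ETS1 antibody plus Alexa488 secondary. Value is the median fluorescence intensity over 4 replicate spots; the ETS1+RUNX1 data were normalised to the ETS1-only data using probes without RUNX1 sites. The 36-bp variable region sits on the array probe with constant linker/primer flanks that are not printed.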
row,Sequence,ETS1 binding intensity
1,TCCAGCCGGACGCGATGCCTGGAGGCTGCGGGCGCC,328
2,ACAGATAGTGATATCCTGTGGTCAATTCCCTCCCCT,949
3,TGGGGTGGGGTGGGAAGTGCCAGCGGTCTGGGTGTC,537
4,AGGGAAGCGGCGGCGGAAGCCCCGCAGGAGGCCGGC,806
5,GTGAGAGGAAGTGGGCGCTGGTTTAATGTGGTCAGC,1010
6,TGCACCCGCCACTTCCGCATCGAACCGCCGCTTCAA,1100
7,TATCACATCCTGCCGGACAAAAAGGCCAAACCACCT,536
8,ATGGCGAAGCAGGATGCCCTCAACCCACATACGGCA,638
9,CTAAGCAGAGGCCGGAAGCGGTGGTTTTTAGCGGCT,10200
10,CTGGCAGGCCTCACTTCCTCACCACATGGCCCTCCC,543
11,CTCACTTCCCCGGCAGCTCCCTCGCCCCGACCGCAG,406
12,CTTCAAAGTCAGGAAACCGTTAAACCACACTGCATC,716
13,TTGTCACGTCCGGCACGCCGCGAACCGCAAGGAACC,571
14,TGAAGTTCAGGGGGAAGTGGTTAGAGTCCCTGCGAG,494
15,CATGGTTGTTATTTCCTCACCACAATATGTGACATT,386
16,ATTCCTAGAGAGGAAATGCGGGCTCAGGGTGTCGGC,1550
17,CCCAGCCGAGGGAGGAAGCCTGCGGTCACTGCCATC,402
18,TGGCTGTCACTTCCTGTCCCACTGTGGTTCCTGGGA,4940
19,GGGCAGGAAGGAAGAGGGCTCCTCCCCACAAGCTCT,437
20,CCTGTTCCGGGCTCCGTACACCCAGGCCCGCAGCTG,550

row,Sequence,ETS1 binding intensity
1,CTTACAGTCACAACAGGATGTGGTTTGACATTTACT,6780
2,TTTTCCCACTTCCTAGGTTGTGGTGGGGATTACACA,475
3,GCCCGCGGCTCCGGAAGCGGCTGCGGCCCCGACCGG,3000
4,CTCACTCATCTGACTTCCTGCGGTTTACGACAACAG,1200
5,ACTCCAGAGGAAGTGGCAAGACGAGCGCGGTAACGG,1080
6,CCATGAGGAGGGAGGAAATAGTGGTACGAGGGCTGC,1040
7,ACACCGCTCAGGAAGACAAAGCCACACCTCACACCA,443
8,AGCTTTCCTTTTCCGGTTGCGGCGCCGCGCGTTGAT,1800
9,CCTCATTTCCGGGCTGTTTGCGCGCAAGCCCACATC,1090
10,TTAACCAGACATTTCCTGTGGTCTAAGGTGACCCCA,859
11,AATAAAGCTACAGACTTCCGCCCACAGGTCGCCGCT,1020
12,AAAGCAAACAGGAAGTGCTGTGGTAACAAGGCCCCA,6830
13,CTCTTCTTCAGGGTTTCCTGTGGGTACACTGAGAAC,604
14,CTTTGCAGGAAGCTGGGGTTCACCCACAGCCTTGTT,749
15,CGACTTCCGTCCCTGGGTGGGATCGAACCACCAACC,532
16,TTTTCTTTCCTAGGAAGTGGTTGCTGGGTTCTGAGG,785
17,GCTTCTGAGGAAGTGCGTTCTGTGGGTAGGTGGAGT,677
18,GGTCAGGTGGGCGTTTCCTGTGGGCGTCTCCAACTC,1240
19,CTAAGTGCTCTTCCTGCCAACCTGTGGGCGCCTGGC,559
20,TCTGAGAATGCAGGATATGTGTGTGGTCTCTAGTCA,1240
